# A number with no mark means an inactive call.
# How the values were obtained:
# Test in all cases: log2 ratio of Biotin-Ahx-Ub-VS probe labelling (fragment/DMSO); higher = less target engagement (more negative = stronger competition), active = hit call of the paper (q ≤ 0.05, log2 ratio ≤ -1)
# Conditions in all cases: compound concentration: 200 uM; treatment time: 3 h
# USP19 = target: T1, USP19 (UniProt O94966)
# T1 sequence (whole entry): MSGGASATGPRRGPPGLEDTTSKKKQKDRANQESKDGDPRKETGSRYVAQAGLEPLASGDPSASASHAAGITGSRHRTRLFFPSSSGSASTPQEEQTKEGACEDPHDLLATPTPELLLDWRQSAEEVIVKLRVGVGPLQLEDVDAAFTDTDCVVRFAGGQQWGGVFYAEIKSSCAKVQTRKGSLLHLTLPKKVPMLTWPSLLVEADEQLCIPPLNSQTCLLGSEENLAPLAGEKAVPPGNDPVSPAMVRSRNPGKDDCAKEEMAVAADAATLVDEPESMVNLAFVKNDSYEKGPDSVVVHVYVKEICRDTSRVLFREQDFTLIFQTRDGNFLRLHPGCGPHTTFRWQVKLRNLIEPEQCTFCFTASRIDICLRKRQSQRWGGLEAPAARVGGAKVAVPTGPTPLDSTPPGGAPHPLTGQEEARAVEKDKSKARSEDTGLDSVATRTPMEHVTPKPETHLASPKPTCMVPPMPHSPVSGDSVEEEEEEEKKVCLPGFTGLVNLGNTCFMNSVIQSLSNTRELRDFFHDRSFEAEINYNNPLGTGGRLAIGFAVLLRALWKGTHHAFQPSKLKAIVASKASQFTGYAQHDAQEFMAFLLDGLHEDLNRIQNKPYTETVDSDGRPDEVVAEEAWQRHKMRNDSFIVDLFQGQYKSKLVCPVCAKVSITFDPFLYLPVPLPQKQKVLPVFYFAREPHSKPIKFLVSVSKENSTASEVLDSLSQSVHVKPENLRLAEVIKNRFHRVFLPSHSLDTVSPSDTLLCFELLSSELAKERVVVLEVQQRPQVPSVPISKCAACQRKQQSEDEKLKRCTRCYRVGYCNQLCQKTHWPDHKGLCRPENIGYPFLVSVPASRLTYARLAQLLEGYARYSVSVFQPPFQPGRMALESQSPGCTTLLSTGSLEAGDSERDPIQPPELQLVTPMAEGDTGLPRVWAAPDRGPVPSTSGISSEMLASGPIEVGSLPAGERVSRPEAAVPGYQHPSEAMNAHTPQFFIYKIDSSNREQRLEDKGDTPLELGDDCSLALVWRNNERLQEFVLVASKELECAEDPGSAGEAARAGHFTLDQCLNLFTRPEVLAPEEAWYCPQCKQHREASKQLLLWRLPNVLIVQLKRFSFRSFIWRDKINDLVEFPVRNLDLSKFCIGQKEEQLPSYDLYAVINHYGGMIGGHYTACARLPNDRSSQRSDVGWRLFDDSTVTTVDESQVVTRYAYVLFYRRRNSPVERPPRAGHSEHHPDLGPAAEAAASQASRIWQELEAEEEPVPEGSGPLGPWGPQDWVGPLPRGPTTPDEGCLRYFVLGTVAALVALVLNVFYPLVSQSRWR
# Method in brief: (§1)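 HEK293T lysate in Tris/CHAPS/IGEPAL buffer with protease inhibitors (495 µg per sample) was given fragment at 200 µM or vehicle for 3 h, in triplicate. It then received Biotin-Ahx-Ub-VS at 0.5 µM final for 1 h. Labelled DUBs were NeutrAvidin-enriched, digested with LysC and trypsin, and run by diaPASEF LC-MS/MS. Values are average log2 fragment/vehicle ratios by unpaired t-test on global-median-normalised Spectronaut quantities of proteins with ≥2 unique peptides.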
# USP24 = USP24 (UniProt Q9UPU5)
# Method in brief: as §1
# USP25 = target: T2, USP25 (UniProt Q9UHP3)
# T2 sequence (whole entry): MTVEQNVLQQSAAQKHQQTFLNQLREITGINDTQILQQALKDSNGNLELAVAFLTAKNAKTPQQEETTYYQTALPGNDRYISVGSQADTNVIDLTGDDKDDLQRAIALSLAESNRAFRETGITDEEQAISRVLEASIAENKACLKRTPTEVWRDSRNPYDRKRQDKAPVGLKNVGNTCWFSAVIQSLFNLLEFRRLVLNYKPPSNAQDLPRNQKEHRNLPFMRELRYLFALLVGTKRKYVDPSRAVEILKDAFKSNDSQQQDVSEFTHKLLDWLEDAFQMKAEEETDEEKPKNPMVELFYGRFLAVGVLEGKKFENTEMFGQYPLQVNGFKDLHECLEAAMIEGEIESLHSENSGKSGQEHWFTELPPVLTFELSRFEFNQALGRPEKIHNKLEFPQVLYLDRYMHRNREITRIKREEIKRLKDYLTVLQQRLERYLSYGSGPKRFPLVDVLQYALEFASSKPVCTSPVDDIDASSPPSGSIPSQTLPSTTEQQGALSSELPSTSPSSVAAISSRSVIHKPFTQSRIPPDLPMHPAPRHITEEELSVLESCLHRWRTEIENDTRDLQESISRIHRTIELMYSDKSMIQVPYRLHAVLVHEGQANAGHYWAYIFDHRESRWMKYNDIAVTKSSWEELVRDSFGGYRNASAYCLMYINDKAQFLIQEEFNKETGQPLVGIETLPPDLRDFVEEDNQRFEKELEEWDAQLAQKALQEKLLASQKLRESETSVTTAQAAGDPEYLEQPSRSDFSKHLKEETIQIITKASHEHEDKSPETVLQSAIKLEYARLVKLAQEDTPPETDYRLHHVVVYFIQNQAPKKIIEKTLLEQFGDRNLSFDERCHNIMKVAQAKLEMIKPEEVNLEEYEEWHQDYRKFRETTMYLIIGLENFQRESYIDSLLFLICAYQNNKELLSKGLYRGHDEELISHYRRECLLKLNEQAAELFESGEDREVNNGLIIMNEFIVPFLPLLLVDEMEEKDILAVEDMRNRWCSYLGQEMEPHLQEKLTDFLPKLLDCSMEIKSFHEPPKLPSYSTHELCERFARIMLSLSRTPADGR
# Method in brief: as §1
# USP28 = target: T3, USP28 (UniProt Q96RU2)
# T3 sequence (whole entry): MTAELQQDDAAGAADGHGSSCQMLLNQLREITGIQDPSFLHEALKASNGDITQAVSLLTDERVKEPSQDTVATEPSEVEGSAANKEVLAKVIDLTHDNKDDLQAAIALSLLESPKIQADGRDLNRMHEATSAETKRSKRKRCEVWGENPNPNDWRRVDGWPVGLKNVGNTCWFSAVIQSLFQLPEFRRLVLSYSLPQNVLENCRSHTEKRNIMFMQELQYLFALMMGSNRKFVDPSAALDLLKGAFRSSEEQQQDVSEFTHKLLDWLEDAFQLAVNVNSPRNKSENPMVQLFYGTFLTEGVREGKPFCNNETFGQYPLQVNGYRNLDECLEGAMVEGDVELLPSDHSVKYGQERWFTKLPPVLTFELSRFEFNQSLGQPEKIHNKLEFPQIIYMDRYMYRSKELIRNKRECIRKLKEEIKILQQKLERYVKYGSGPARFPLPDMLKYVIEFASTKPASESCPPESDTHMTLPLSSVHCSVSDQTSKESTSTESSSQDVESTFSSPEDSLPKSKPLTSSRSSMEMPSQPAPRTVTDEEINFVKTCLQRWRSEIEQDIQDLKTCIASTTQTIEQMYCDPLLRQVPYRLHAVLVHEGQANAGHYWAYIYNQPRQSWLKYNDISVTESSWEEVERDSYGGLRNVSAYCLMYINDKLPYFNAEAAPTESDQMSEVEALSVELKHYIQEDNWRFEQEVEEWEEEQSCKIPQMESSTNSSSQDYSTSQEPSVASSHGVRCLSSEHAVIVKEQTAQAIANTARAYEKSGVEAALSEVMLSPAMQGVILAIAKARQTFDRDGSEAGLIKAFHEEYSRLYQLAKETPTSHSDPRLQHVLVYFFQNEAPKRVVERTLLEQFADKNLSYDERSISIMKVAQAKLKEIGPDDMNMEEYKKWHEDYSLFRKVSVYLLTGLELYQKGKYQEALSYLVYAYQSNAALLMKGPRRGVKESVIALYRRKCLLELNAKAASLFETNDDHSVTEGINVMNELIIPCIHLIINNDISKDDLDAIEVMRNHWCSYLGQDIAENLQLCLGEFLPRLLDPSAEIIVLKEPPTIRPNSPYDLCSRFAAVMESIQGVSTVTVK
# Method in brief: as §1
# Chain of USP24 (Q9UPU5 whole entry): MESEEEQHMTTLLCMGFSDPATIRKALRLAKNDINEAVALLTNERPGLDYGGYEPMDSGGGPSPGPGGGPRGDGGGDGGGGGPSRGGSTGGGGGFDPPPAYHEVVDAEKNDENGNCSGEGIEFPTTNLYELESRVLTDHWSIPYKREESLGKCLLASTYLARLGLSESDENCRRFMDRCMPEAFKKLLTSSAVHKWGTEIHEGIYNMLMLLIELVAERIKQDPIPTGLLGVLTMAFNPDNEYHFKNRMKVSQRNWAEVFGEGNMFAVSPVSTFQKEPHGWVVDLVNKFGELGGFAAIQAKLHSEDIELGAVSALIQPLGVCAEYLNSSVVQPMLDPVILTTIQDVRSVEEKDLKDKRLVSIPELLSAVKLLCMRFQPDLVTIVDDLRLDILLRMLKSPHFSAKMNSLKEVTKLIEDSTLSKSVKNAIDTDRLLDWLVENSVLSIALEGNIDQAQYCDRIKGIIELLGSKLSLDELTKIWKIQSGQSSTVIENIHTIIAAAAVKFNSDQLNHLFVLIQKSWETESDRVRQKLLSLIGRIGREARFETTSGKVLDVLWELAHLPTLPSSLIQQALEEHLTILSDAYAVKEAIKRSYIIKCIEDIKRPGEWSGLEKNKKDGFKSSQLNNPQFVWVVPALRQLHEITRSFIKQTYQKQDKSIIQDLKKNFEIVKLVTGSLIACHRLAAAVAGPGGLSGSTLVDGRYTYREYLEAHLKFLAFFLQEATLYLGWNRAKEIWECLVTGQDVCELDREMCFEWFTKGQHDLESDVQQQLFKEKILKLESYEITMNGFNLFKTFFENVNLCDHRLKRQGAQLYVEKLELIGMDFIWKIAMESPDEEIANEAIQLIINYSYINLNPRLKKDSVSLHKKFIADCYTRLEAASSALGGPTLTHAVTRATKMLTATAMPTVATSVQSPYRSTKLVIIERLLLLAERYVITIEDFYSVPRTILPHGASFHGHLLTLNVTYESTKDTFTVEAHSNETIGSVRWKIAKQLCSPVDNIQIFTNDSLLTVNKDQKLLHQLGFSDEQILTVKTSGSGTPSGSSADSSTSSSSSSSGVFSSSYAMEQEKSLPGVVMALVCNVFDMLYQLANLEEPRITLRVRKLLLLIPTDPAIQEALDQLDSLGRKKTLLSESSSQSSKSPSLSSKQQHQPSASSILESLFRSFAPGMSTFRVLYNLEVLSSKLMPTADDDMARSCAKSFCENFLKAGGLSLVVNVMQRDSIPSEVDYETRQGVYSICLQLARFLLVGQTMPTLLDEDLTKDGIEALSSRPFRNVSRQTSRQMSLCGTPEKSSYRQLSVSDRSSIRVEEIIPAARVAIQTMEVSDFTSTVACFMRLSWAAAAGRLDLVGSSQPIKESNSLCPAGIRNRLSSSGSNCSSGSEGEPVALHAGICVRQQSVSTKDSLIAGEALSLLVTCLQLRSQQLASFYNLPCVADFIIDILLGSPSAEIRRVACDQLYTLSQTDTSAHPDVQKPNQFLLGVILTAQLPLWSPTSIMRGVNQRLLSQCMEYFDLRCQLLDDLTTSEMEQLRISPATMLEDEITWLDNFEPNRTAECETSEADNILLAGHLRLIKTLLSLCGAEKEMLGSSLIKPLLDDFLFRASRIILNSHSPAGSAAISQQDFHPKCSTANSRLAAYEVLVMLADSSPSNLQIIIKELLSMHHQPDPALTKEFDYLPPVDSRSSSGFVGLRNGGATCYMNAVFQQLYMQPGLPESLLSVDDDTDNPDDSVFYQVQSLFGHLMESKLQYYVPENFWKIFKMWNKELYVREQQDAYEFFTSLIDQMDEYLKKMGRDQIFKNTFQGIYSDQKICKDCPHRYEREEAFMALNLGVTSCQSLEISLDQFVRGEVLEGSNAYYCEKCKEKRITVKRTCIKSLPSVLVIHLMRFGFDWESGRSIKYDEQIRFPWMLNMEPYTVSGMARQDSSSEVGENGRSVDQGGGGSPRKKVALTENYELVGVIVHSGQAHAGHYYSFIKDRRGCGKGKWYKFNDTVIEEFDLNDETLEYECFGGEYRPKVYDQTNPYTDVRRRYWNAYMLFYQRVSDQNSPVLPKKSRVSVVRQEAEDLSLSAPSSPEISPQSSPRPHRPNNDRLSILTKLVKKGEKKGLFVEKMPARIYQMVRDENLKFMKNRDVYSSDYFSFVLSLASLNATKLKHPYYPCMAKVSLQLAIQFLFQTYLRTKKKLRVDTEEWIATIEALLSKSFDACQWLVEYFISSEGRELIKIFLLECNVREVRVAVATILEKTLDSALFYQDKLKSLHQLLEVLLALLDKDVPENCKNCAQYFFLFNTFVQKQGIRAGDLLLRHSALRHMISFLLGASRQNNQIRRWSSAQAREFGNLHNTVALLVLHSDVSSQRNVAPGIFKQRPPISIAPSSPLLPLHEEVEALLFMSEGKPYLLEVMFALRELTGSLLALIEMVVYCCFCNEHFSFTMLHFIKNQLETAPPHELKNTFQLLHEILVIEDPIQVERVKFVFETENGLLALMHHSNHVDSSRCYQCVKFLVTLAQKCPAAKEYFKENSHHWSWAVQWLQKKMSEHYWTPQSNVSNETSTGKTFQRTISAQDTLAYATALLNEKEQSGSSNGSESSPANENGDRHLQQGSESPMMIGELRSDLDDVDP
smiles,measurement,setting,value
N#Cc1ccc(Cl)cc1NC(=O)CCl,log2 ratio of Biotin-Ahx-Ub-VS probe labelling,USP19,-0.121
same,log2 ratio of Biotin-Ahx-Ub-VS probe labelling,USP24,-0.83
same,log2 ratio of Biotin-Ahx-Ub-VS probe labelling,USP25,-0.912
same,log2 ratio of Biotin-Ahx-Ub-VS probe labelling,USP28,-1.49 (active)

# — the supplement of paper PMC11732987, “Enantioselective OTUD7B fragment discovery through chemoproteomics screening and high-throughput optimisation” (Communications Chemistry, 2025)
